# Experimental data taken from PubChem BioAssay (Tox21).
# “And” between values parts separate entries of the source, which are not always exact repeats. Equal values may be shown once. Inconclusive results are not listed. Unmarked numbers belong to inactive results. The source made the active and inactive calls. Calls come from the whole dose curve.
# Assay: qHTS assay to identify small molecule agonists of the NFkB signaling pathway - cell viability counter screen (AID 1159515); note: nearly all actives have a fitted effect of over 55% in size
# Conditions: NFkB-bla ME-180 viability, CellTiter-Glo luminescence, 5 h; series mostly up to 61 µM; activity, negative = cytotoxic: at the top concentration
# Description: National Center for Advancing Translational Sciences [NCATS]
# NIH Chemical Genomics Center [NCGC]
# U.S. Environmental Protection Agency [EPA]
# National Institutes of Environmental Health Sciences [NIEHS]
# National Toxicology Program [NTP]
# U.S. Food and Drug Administration [FDA]
# Transcription factors and their stimulated target gene expression play pivotal roles across many cellular processes including responses to environmental stimuli. Proper regulation of associated pathways is critical to maintain cell health and function. Constitutive activation of transcription factor pathways has been implicated in tumors as it may block cellular functions such as apoptosis and lead to invasion and metastasis. One important transcription factor that stimulates gene expression in response to cytokines, UV radiation, and other stimuli is nuclear factor-kappa B (NFkB). To measure activation of the NFkB pathway, the CellSensor NFkB-bla ME-180 cell line (Life Technologies, Carlsbad, CA) that stably expresses beta-lactamase reporter gene under the regulation of a NF-kB response element was used. This assay allows measurement of the NFkB pathway activity induced by compounds in a ME-180 cell line. This system quantitates NF-kB activity using a FRET-based assay system where beta-lactamase expression disrupts FRET, allowing for fluorescent measurement of activity. This cell line has been used to screen the Tox21 10K compound library and to identify compounds that induce the NFkB pathway activity. The cytotoxicity of the Tox21 compound library against the NFkB-bla ME-180 cell line was tested in parallel by measuring cell viability using the CellTiter-Glo assay in the same wells.
# Tox21 Assay Protocol Summary:
# NFkB-bla ME-180 cells were dispensed at 2,000 cells/6 uL of assay medium per well into black wall/clear-bottom 1536-well plates using a Multidrop Combi (ThermoFisher Scientific, Waltham, MA) dispenser. After the assay plates were incubated at 37 C and 5% CO2 for an overnight, 23 nL of compounds dissolved in DMSO, positive controls or DMSO only was transferred to the assay plate by a Pintool station (Kalypsys, San Diego, CA). The assay plates were incubated at 37 C and 5% CO2 for 5 hr. One uL of LiveBLAzer B/G FRET substrate (Life Technologies) was added using a Flying Reagent Dispenser (Aurora Discovery, San Diego, CA) and the plates were incubated at room temperature for 1.5 hr. Fluorescence intensity (405 nm excitation, 460 nm and 530 nm emissions) was measured using an Envision plate reader (PerkinElmer, Shelton, CT). For cytotoxicity, 3 ul/well of CellTiter-Glo reagent was added into the assay plates using an FRD. After 30 min incubation at room temperature, the luminescence intensity was measured using a ViewLux plate reader (PerkinElmer).
# % is set by controls: 0 for no effect and ±100 for the full control effect; potency is the fitted concentration of half-maximal effect.
Compound,"activity, negative = cytotoxic",Potency
O=C(N/N=C/c1ccc([N+](=O)[O-])o1)c1cc([N+](=O)[O-])cc([N+](=O)[O-])c1O,8.57%,–
CC(C)(C)OOC(C)(C)CCC(C)(C)OOC(C)(C)C,7.4%,–
CCC1(CC)C(=O)NC(=O)NC1=O,0.472%,–
CC[N+]1(CCOC(=O)C(O)(c2ccccc2)c2ccccc2)CCCCC1,3.8%,–
C=CC(C)(CCC=C(C)C)OC(=O)c1ccccc1N (stereo not given),15% [at 78.8 µM],–
O=S(=O)(Cl)Cl,-5.27%,–
C=CCc1ccccc1O,1%,–
C[N+](C)(C)CCOC(=O)C(O)(c1ccccc1)c1ccccc1,-1.69%,–
Cc1ccc2c(C)cccc2c1,-12.3%,–
Cc1ccc(N)c(C)c1,3.87%,–
CCOP(=S)(S)OCC,-5.19% [at 78.8 µM],–
C[CH2][Hg][S]c1ccccc1C(=O)O,–,3.47 µM (active) and 6.01 µM (active)
CC[N+]1(C)CCCC(OC(=O)C(O)(c2ccccc2)c2ccccc2)C1 (stereo not given),-7.09%,–
CNC(=O)Oc1cccc(N=CN(C)C)c1,11.9%,–
CCC1(C2=NCCN2)Cc2ccccc2O1 (stereo not given),4.3%,–
CC(Cl)C(=O)O (stereo not given),14.5% [at 78.8 µM],–
CCOP(=O)(SC(C)CC)N1CCSC1=O (stereo not given),3.76%,–
O=C(Cc1ccccc1)c1ccccc1,-0.792%,–
c1ccc2sc(SNC3CCCCC3)nc2c1,7.58%,–
COc1cc(CC#N)cc(OC)c1OC,16.1%,–

Compound,"activity, negative = cytotoxic",Potency
O=[N+]([O-])c1cc(Cl)c(Cl)cc1Cl,-4.44%,–
O=C(NC(=O)c1cc(F)c(F)cc1Cl)Nc1cc(F)ccc1N1CCC(C(=O)O)CC1,-3.85%,–
O=C(O)C(O)C(O)C(=O)O (stereo not given),-2.58%,–
COc1ccc2c(c1OC)C(=O)O[C@H]2[C@@H]1c2cc3c(cc2CCN1C)OCO3,9.77%,–
CC1(C)CC(=O)CC(C)(C)N1[O],-6.14%,–
NC(=O)CF,8.58%,–
CC(C)(C)c1ccc(CCOc2ncnc3ccccc23)cc1,4.63%,–
CC(C)(C)NCC(O)c1cc(Cl)c(N)c(C(F)(F)F)c1 (stereo not given),11.5%,–
N#CC(C#N)=Cc1ccc(O)c(O)c1,19.3%,–
COC1=CC(=O)O[C@@H](/C=C/c2ccc3c(c2)OCO3)C1,-4.6%,–
NP(N)(=O)NC(=O)c1ccc(F)cc1,3.1%,–
CC(C)(C#N)C(C)(C)C#N,0.043% [at 78.8 µM],–
CCOC(=O)c1cn2nc(OP(=S)(OCC)OCC)cc2nc1C,-1.2%,–
FC(Cl)(Cl)C(F)(Cl)Cl,14.1% [at 78.8 µM],–
CCCCC#N,-0.887%,–
CCCN(CCOc1c(Cl)cc(Cl)cc1Cl)C(=O)n1ccnc1,–,inactive
CC(C)c1ccc(OP(=O)(Oc2ccc(C(C)C)cc2)Oc2ccc(C(C)C)cc2)cc1,–,30.9 µM (active)
COc1cc(C[C@@H](C)N)c(OC)cc1Br,-22.1% [at 78.8 µM],–
CCCCC1C(=O)NC(=O)N(C2CCCCC2)C1=O (stereo not given),-1.09%,–
Nc1c(Br)cc(Br)c2c1C(=O)c1ccccc1C2=O,-5.51% [at 28.5 µM],–
